SW480 rereplic: induces DNA re-replication in SW480 colon adenocarcinoma cells; SW480 DNA re-replication, Hoechst DNA content imaging, 48 h; Potency, µM (titrated, usually from 46.1 µM), inactives show at the top dose re-replication activation, usual class: activators; 340,000 tested, 1.8% active; also: % of control where 0% means no effect; nearly all actives have a fitted effect of over 55% in size
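Cells (250 per well) received 23 nL compound or DMSO by pin tool and were kept 48 hr at 37 C, 5% CO2. Nuclei were then stained with Hoechst for 40 min and scanned for DNA content.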
HT1080 IDH1KD tx: toxicity to HT-1080 IDH1 knockdown cells (counter line); Potency, µM (highest dose often 46.1 µM), without a hit: at the top dose activity, negative = toxicity, hits mostly cytotoxic; 360,000 tested, 2% active; AID 686971; HT-1080 IDH1 knockdown viability, ATP luminescence, 48 h;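 also: 0% = DMSO wells and -100% = cell-free medium wells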
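Cytotoxicity counter-line: IDH1KD HT-1080, 48 h, CellTiter-Glo. Curves classed by r2, magnitude and activity.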
MCF10A rereplic: inducers of DNA re-replication in MCF 10A breast cells. MCF 10A DNA re-replication, Hoechst nuclear intensity, 48 h. AID 624296. 350,000 tested, 2.9% active. Potency, µM (top dose mostly 46.1 µM), for the others: at the highest dose activity, positive = re-replication, hits mostly activators; also: % of control where 0% means no effect; nearly all actives have a fitted effect of over 50% in size
KB-3-1 cytotox: KB-3-1 parental cell cytotoxicity | KB-3-1 viability, CellTiter-Glo ATP luminescence, 72 h | Potency, µM (series often up to 46.1 µM), hits mostly cytotoxic | 400,000 tested, 1.4% active; also: % is scaled to controls: 0 for no effect and ±100 for the full control effect; nearly all actives have a fitted effect of over 60% in size
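Luminescent ATP read-out (CellTiter-Glo) measures survival of drug-naive KB-3-1 cells after 72 h compound exposure at 37 °C. Titration series was screened from lowest to highest concentration, with DMSO vehicle plates as background controls.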
KB-V1 cytotox: kills drug-selected multidrug resistant KB-V1 cells; KB-V1 MDR cells viability, CellTiter-Glo, 72 h; Potency, µM (highest dose often 46.1 µM), hits mostly cytotoxic; 400,000 tested, 3.4% active; also: % is scaled to controls: 0 for no effect and ±100 for the full control effect; nearly all actives have a fitted effect of over 60% in size
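Luminescent ATP read-out (CellTiter-Glo, 10 min) measures survival of drug-selected KB-V1 MDR cells after 72 h, 37 degrees C compound exposure. Medium: phenol-red-free DMEM, 10% FBS. Values from fitted concentration-response curves.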
HT1080-NT tox: kills 2HG-producing HT-1080-NT fibrosarcoma cells; HT-1080-NT fibrosarcoma viability, CellTiter-Glo ATP luminescence, 48 h; Potency, µM (top dose mostly 46.1 µM), for inactives: at the top dose activity, negative = less viability, usual class: cytotoxic; 360,000 tested, 1.6% active; AID 686970;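 also: NT is the 2HG producing partner of a matched IDH1 knockdown line; 0% = DMSO-treated cells and -100% = media-only wells without cells; nearly all actives have a fitted effect of over 55% in size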
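Compounds were tested in concentration-response format on HT-1080-NT cells for 48 hours at 37 degrees C. Cell viability came from CellTiter-Glo luminescence; curves were classified by r2, response magnitude and activity.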
Starred values were filed as active, the others as inactive; i = inactive; ? = inconclusive; . = not tested or not shown. Sampled rows, rich in hits. Any-hit rate of the full collection: about 7.9%. Calls follow the shape of the dose curve; as a rule, active = well fitted curve in the direction sought with a large enough effect; inconclusive = small, poorly fitted or top-dose-only effect, or another doubt; inactive = no such curve, though single readings can be large; an effect the other way counts as inactive or inconclusive. Potency is read from the fitted curve at half-maximal effect.

SMILES	SW480 rereplic	HT1080 IDH1KD tx	MCF10A rereplic	KB-3-1 cytotox	KB-V1 cytotox	HT1080-NT tox
COc1cccc(CNc2cccc(C(F)(F)F)c2)c1O	-18%	-16%	-1%	21µM*	i	-20%
O=C(COC(=O)COc1ccccc1)NCCC1=CCCCC1	1%	-5%	-7%	i	i	0%
Cc1ccc(OCC(=O)Nc2ccc(O)c(-c3nc4ccccc4o3)c2)cc1	-6%	?	16µM*	?	?	?
COc1ccc(N2C(=O)CS(=O)(=O)C23C(=O)N(Cc2c(F)cccc2Cl)c2ccccc23)cc1 (stereo not given)	.	.	.	i	i	.
Cc1nc(SCC(=O)NCC2CCCO2)c2c3c(sc2n1)CCCC3 (stereo not given)	1%	-1%	2%	i	?	-3%
CC(C)c1ncc([N+](=O)[O-])n1C	-5%	.	-1%	.	.	.
CCOC(=O)/C=c1\s/c(=C\c2c(OCC)ccc3ccccc23)c(=O)n1CC(=O)NCC1CCCO1 (stereo not given)	23%	?	?	?	?	-19%
O=C1NC(Cc2ccccc2)c2nc3ccc(F)cc3c(=O)n2-c2cc3ccccc3cc21 (stereo not given)	.	5.8µM*	.	?	21µM*	5.8µM*
CCCN1CNC(=S)N(c2ccccc2OC)C1	-34%	15%	-5%	i	i	9%
CCC(C)[C@H]1COCCS(=O)(=O)N1Cc1ccc(Br)cc1 (stereo not given in full)	3%	22%	-16%	i	?	-1%
CC(=O)Nc1ccc(NC(=O)Cn2c(=O)n(-c3ccccc3)c(=O)c3oc4ccccc4c32)cc1	-7%	5%	-5%	i	i	10%
COc1cnc(-c2ccccn2)nc1Oc1ccccc1Cl	-9%	1%	3%	i	i	14%
COc1ccccc1NS(=O)(=O)c1cccc(C(=O)N2CCCCCCC2)c1	-4%	-2%	0%	i	16µM*	10%
O=C(CSc1nnc(NC2CCCCC2)s1)Nc1ccc(N2CCOCC2)cc1	-3%	-26%	16%	i	5.8µM*	0%
Cc1ccc2c(CSc3nc4ccccc4c(=O)n3CCCO)cc(=O)oc2c1C	-1%	?	?	i	i	?
Cc1ccc(NC(=O)c2cc(S(=O)(=O)Nc3ccc(C)cc3)cs2)cc1	?	-17%	6%	?	4.1µM*	-6%
CCCSc1nnc(NC(=O)Nc2ccc(C)cc2)s1	19%	12%	10%	i	i	10%
COc1ccccc1-c1nn(CCC(=O)Nc2ccccc2)c2nc(C)cc(C)c12	.	.	.	i	i	.
CSc1ccc(C(=O)c2[nH]c(=O)[nH]c2C)cc1	-2%	11%	-1%	i	5.8µM*	27%
Cc1cc(C(=O)NC2CCCc3c2cnn3-c2ccc(C(C)(C)C)cc2)nn1C (stereo not given)	1%	-16%	?	?	?	13µM*
Cc1ccc(S(=O)(=O)Oc2ccccc2/C=N/Nc2ccc(C(=O)O)cc2)cc1	?	-24%	18µM*	i	?	-20%
Cn1ncc(Cl)c1C(=O)NCC1CCCO1 (stereo not given)	-12%	?	-12%	i	i	27%
CCC(=O)N1Cc2cc(C(=O)N(C)C)nc(-c3cccc(-c4cncnc4)c3)c2[C@@H]1CCO	.	15%	.	i	i	8%
Nc1nc(=S)[nH]c2c1C1(CCCCC1)Cc1ccccc1-2	-92%	5%	2%	?	23µM*	0%
CN1CCC(NCCC(c2ccc(F)cc2)c2ccc(Cl)cc2)CC1 (stereo not given)	?	5.2µM*	?	16µM*	?	4.1µM*

Screening results as filed in PubChem.
